Test [1] is described as follows: qHTS assay to identify small molecule agonists of the hypoxia (HIF-1) signaling pathway - cell viability counter screen (AID 1224844; calls by dose curve; note: nearly all actives have a fitted effect of over 50% in size). Summed up: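 HRE-bla ME-180 cells in medium with 0.5% dialyzed FBS were preincubated 5 hrs at 37C, exposed to compounds for 17 hrs, then viability was read as CellTiter-Glo luminescence after 30 min at room temperature, in the reporter wells.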
Background: qHTS replaces the single test concentration by a dilution series.

Test [2] in a line: qHTS assay to identify small molecule agonists of H2AX (AID 1224845; active = well fitted activation curve with a large enough effect in the signal ratio in the repeat runs, not every such curve was filed as active; the % refers to the signal ratio). Summed up:
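Wild-type CHO-K1 cells, plated overnight, exposed 3hr at 37C to 15 concentrations (0.76% DMSO final). Lysed, then HTRF anti-pH2AX (S139) cryptate and anti-H2AX-d2 antibodies, 24 hr room temperature; 665/620 nm emission read.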

Test [3] is described as follows: qHTS assay to identify small molecule agonists of the hypoxia (HIF-1) signaling pathway (AID 1224846; active = well fitted activation curve with a large enough effect in the signal ratio in the repeat runs, not every such curve was filed as active; the % refers to the signal ratio). In outline: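 HRE-bla ME-180 cells (beta-lactamase reporter under hypoxia response element) were plated at 2,000 cells/well in medium with 0.5% dialyzed FBS, rested 5 hrs, then given compounds in DMSO for 17 hrs at 37C, 5% CO2. Reporter induction was read with CCF4-AM FRET substrate.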

A short description of test [4]: qHTS RealTime-Glo MT Cell Viability Assay in HepG2 cells - 24 hour (AID 1224867). Note: nearly all actives have a fitted effect of over 50% in size. In outline: (§1)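 HepG2 cells (600/well) were dispensed with RealTime-Glo reagents, incubated 5 h at 37 °C, then treated with compounds in DMSO for up to 40 h. Nonlytic NanoLuc luminescence reflecting viable cells was read at each stated time point.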
Test [5] can be described thus: qHTS RealTime-Glo MT Cell Viability Assay in HEK293 cells - 32 hour (AID 1224868). Note: top concentration of the series differs between compounds; nearly all actives have a fitted effect of over 50% in size. In outline:
(§2)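 HEK293 cells seeded with NanoLuc/prosubstrate reagent, rested 5 h at 37 C, then dosed and kept at 37 C up to 40 h. Nonlytic real-time luminescence from viable cells read at 0, 8, 16, 24, 32 and 40 h.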

Test [6] in a line: A CellTox Green Cytotoxicity Assay to monitor cytotoxicity in HEK293 cells - 0 hour (AID 1224869). Note: nearly all actives have a fitted effect of over 50% in size. Summed up:
(§3)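 HEK293 cells premixed with CellTox Green dye were seeded at 600 cells/well and left 5 h at 37 C/5% CO2 before pin transfer of 23 nL compound in DMSO. Fluorescence from dye bound to dead-cell DNA was read during 40 h treatment.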

A short description of test [7]: qHTS RealTime-Glo MT Cell Viability Assay in HepG2 cells - 40 hour (AID 1224870). Note: nearly all actives have a fitted effect of over 50% in size. In outline: (§4)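 HepG2 cells (600/well) mixed with RealTime-Glo MT reagent, settled 5 h at 37 C/5% CO2 before compound addition. Nonlytic NanoLuc luminescence from viable-cell prosubstrate reduction read repeatedly during 40 h treatment at 37 C.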
Test [8] in a line: A CellTox Green Cytotoxicity Assay to monitor cytotoxicity in HEK293 cells - 40 hour (AID 1224871). Note: nearly all actives have a fitted effect of over 45% in size. Summed up:
as §3

The nature of test [9]: qHTS RealTime-Glo MT Cell Viability Assay in HEK293 cells - 40 hour (AID 1224874). Note: nearly all actives have a fitted effect of over 50% in size. To be noted: RealTime-Glo luminescence; max response: stronger effect = lower value. Summed up:
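HEK293 cells mixed with RealTime-Glo reagents (NanoLuc plus cell-permeant prosubstrate) at 600 cells/well, preincubated 5 h at 37 C/5% CO2, then given 23 nL compound in DMSO. Nonlytic luminescence from viable cells was read at 0, 8, 16, 24, 32 and 40 h.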

Test [10] in a line: A CellTox Green Cytotoxicity Assay to monitor cytotoxicity in HEK293 cells - 24 hour (AID 1224875). Note: nearly all actives have a fitted effect of over 45% in size. In outline:
as §3

Test [11] in a line: A CellTox Green Cytotoxicity Assay to monitor cytotoxicity in HepG2 cells - 16 hour (AID 1224876). Note: nearly all actives have a fitted effect of over 45% in size. Summed up:
(§5)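 HepG2 cells were seeded together with the CellTox Green dye at 600 cells/well, left 5 h at 37 C/5% CO2, then given compounds in DMSO. Fluorescence from dye bound to dead-cell DNA was read repeatedly over 40 h of treatment at 37 C.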

Test [12] is described as follows: qHTS RealTime-Glo MT Cell Viability Assay in HepG2 cells - 32 hour (AID 1224877). Note: nearly all actives have a fitted effect of over 55% in size. Summed up: as §1
Test [13] can be described thus: A CellTox Green Cytotoxicity Assay to monitor cytotoxicity in HepG2 cells - 24 hour (AID 1224878). Note: nearly all actives have a fitted effect of over 45% in size. In outline: as §5
Test [14] in a line: A CellTox Green Cytotoxicity Assay to monitor cytotoxicity in HepG2 cells - 40 hour (AID 1224879). Note: nearly all actives have a fitted effect of over 40% in size. Note: potency is the fitted concentration of half-maximal effect. Summed up:
as §5

A short description of test [15]: qHTS RealTime-Glo MT Cell Viability Assay in HEK293 cells - 16 hour (AID 1224872). Note: nearly all actives have a fitted effect of over 50% in size. Note: potency is the fitted concentration of half-maximal effect. Summed up:
as §2

Test [16] is described as follows: qHTS RealTime-Glo MT Cell Viability Assay in HepG2 cells - 8 hour (AID 1224873). Note: nearly all actives have a fitted effect of over 55% in size. Summed up:
as §4

A short description of test [17]: qHTS assay to identify small molecule agonists of H2AX - cell viability counter screen (AID 1224847; calls by dose curve; note: top concentration of the series differs between compounds; nearly all actives have a fitted effect of over 30% in size). In outline: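 After overnight plating of 1000 CHO-K1 cells per well, a 15-concentration compound series was applied for 3 hr at 37C. Luminescence from CellTiter-Glo, read following 30 min at room temperature, reflected cell viability.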
Test [18] can be described thus: qHTS assay to identify small molecule antagonists of the estrogen related receptor (ERR) signaling pathway from Tox21 library (AID 1224848). Note: nearly all actives have a fitted effect of over 50% in size. Note: potency is the fitted concentration of half-maximal effect. Summed up:
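Luminescent reporter read-out (ONE-Glo) from NTP's ERR cell line after 18 h treatment at 37 C with DMSO-dissolved Tox21 compounds; cells pre-plated 6 h beforehand at 2,000 per well.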

The nature of test [19]: qHTS assay to identify small molecule agonists of the estrogen related receptor (ERR) signaling pathway from Tox21 library (AID 1224849; calls by dose curve; note: nearly all actives have a fitted effect of over 15% in size). To be noted: ERR reporter cell line, ONE-Glo luciferase, 18 h; at 92.4 µM (top of the series) unless noted. Summed up: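 ERR reporter cell line (NTP) seeded, rested 6 h at 37 C/5% CO2, then pinned with Tox21 compounds in DMSO. After 18 h at 37 C, ONE-Glo luciferase luminescence was read following 30 min at room temperature.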

Unmarked numbers belong to inactive results. Inconclusive results are not listed. Calls of active or inactive are those of the source. Unless noted, calls come from the whole dose curve; as a rule, active = well fitted curve in the direction sought with a large enough effect in the repeat runs; inconclusive = weak or mixed curves; inactive = no such curve, though single readings can be large; an effect the other way counts as inactive or inconclusive.
% is set by controls: 0 for no effect and ±100 for the full control effect.

In the case of `CC1(O)CSC(C)(O)CS1` (stereo not given), the Potency result in test [1], in test [2], in test [4], in [5], in test [6] and in test [7] was “inactive” in each case. For the same compound, the Potency result in test [8], in test [10], in test [11], in [12], in test [13] and in test [14] was “inactive” throughout. In test [3], the compound was classed as inactive. Besides, in test [9], the max response was 5.86%.

Take `CO[C@@]1(NC(=O)CSCC#N)C(=O)N2C(C(=O)O)=C(CSc3nnnn3C)CS[C@@H]21`: the Potency entry in test [1], in test [2], in test [4], in test [5], in test [6] and in test [7] was “inactive” in each case. For the same compound, the Potency result in test [8], in test [15], in test [10], in test [11], in test [12] and in test [13] was “inactive” in each case. Moreover, the Potency entry in [14] is “inactive”. Also, the outcome in test [16] was inactive. Further, the max response in test [9] is 7.28%.

Turning to `CC1=C2[C@H](/C=C(\C)C(=O)O)CC[C@@H](C)[C@H]2CC1`, the Potency entry in test [2], in test [17], in test [4], in [6], in test [7] and in test [11] was “inactive” each time. For the same compound, the Potency entry in [12], in test [13] and in test [14] was “inactive” in each case. Also, the compound was classed as inactive in test [3] and in test [16]. Besides, the values for the Potency in test [18] and in test [15] were 56.5 µM (active) and 36 µM (active), respectively. Moreover, in test [19], the activity change, positive = activation was -46%.

In the case of `CN(C)CCOc1ccccc1Cc1ccccc1`, the Potency entry in test [1], in test [2], in test [17], in test [18], in [4] and in test [6] was “inactive” each time. Moreover, the Potency entry in test [7], in test [8], in test [15], in test [10] and in test [12] was “inactive” throughout. The activity change, positive = activation in [19] is 6.12% [at 42.5 µM]. Besides, in test [16], the result was inactive.

With `CCCNC(C)C(=O)Nc1c(C)csc1C(=O)OC` (stereo not given), the Potency entry in [1], in [2], in [17], in test [18], in test [4] and in test [5] was “inactive” each time. Further, the Potency result in [6], in [7], in test [8], in test [15], in [10] and in [11] was “inactive” in each case. For the same compound, the Potency entry in test [12], in [13] and in test [14] was “inactive” each time. Besides, the activity change, positive = activation in [19] was -1.49% [at 42.5 µM]. The call in test [16] was inactive. Further, the max response in test [9] is -5.59%.

On to `O=Cc1ccc(O)c(O)c1O`, for which the Potency entry in [1], in [4], in test [5], in test [6], in test [7] and in [8] was “inactive” throughout. Moreover, the Potency entry in [15], in test [10], in [11] and in [12] was “inactive” each time. Besides, the result in test [3] was inactive. Moreover, the max response in [9] was 1.24%.

In the case of `CC(C)NCC(O)COc1ccc(CCOCC2CC2)cc1` (stereo not given), the Potency entry in [1], in test [2], in test [17], in [4], in test [5] and in [6] was “inactive” throughout. Besides, the Potency entry in test [7], in [8], in [15], in [10], in [11] and in test [12] was “inactive” in each case. Further, the Potency entry in test [13] and in [14] was “inactive” in each case. Moreover, the compound was called inactive in [16]. Besides, the max response in test [9] is -6.16%.

For the compound `CN(CCCN1c2ccccc2CCc2ccccc21)CC(=O)c1ccc(Cl)cc1`, the Potency result in test [2], in [17], in test [4], in test [5], in [6] and in test [7] was “inactive” in each case. Besides, the Potency entry in test [8], in test [15], in test [10], in test [11], in test [12] and in test [13] was “inactive” throughout. Moreover, the call in test [3] was inactive. Further, in test [9], the max response is -24.7%. The Potency in test [14] was 21.3 µM (active).

On to `O=C1N(c2ccccc2)c2ccccc2C1(Cc1ccncc1)Cc1ccncc1`, for which the Potency result in test [1], in [2], in [17], in test [18], in [4] and in test [5] was “inactive” throughout. In addition, the Potency result in [6], in test [7], in test [8], in test [15], in [10] and in test [11] was “inactive” each time. Further, the Potency entry in test [12] and in [14] was “inactive” throughout. Moreover, the activity change, positive = activation in [19] was 5.08% [at 42.5 µM]. In addition, the compound was classed as inactive in [16]. The max response in test [9] was 5.52%.

On to `CCN[C@H]1CN(CCCOC)S(=O)(=O)c2sc(S(N)(=O)=O)cc21`, for which the Potency result in test [1], in test [2], in [17], in test [4], in test [5] and in test [6] was “inactive” throughout. Also, the Potency result in [7], in [8], in test [15], in [10], in [11] and in [12] was “inactive” each time. Moreover, the Potency entry in [13] and in [14] was “inactive” in each case. In test [16], the call was inactive. For the same compound, the max response in test [9] was -0.402%.

(Values after PubChem BioAssay (Tox21).)
